The list is not random: actives were taken first. Their share in the collection is about 2.4%.
TLR4 MyD88 comp: blocks binding of human TLR4 to MyD88. O00206+Q99836. HeLa CL3-4 TLR4/MyD88 BLA complementation, FRET ratio. inhibition, % at 8.4 µM. hit rate 0.18% among 200,000; in the data active = inhibition above about 25%;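 note: 0% = vehicle and 100% = reference inhibitor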
TMEM16A act: activators or potentiators of mouse TMEM16A chloride channel | Q8BHY3 | HEK293 TMEM16A/YFP-H148Q/I152L, iodide quench fluorescence; active compounds read low | B-score at 10 µM | hit rate 0.3% among 340,000;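 active = fluorescence-ratio B-score plate-corrected deviation score at least 3 library SD below zero, with starting fluorescence score within 5 deviations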;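 note: channel opened by trigger with iodide after compound preincubation; score built on the fluorescence ratio of max minus min over baseline; more negative score means more quench and so TMEM16A activation or potentiation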
TLR9-MyD88 block: inhibitors of human TLR9-MyD88 binding. AID 504734. inhibition, % at 4.98 µM. Q9NR96+Q99836. hit rate 0.21% among 340,000. CHO BLA complementation TLR9-MyD88, CCF4 FRET ratio;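 active = inhibition above the mean over all tested compounds plus 3 SD, cut at about 21% in these data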;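 note: 0% = DMSO only wells and 100% = clavulanate BLA inhibitor control wells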
NOD2-RIPK2 inh: NOD2-RIPK2 protein interaction inhibition. CHO BLA complementation NOD2-RIPK2, CCF4 ratio. inhibition, % at 4.98 µM. hit rate 0.38% among 360,000; in the data active = inhibition above about 21%;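 note: 0% = vehicle only and 100% = reference blocker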
TMEM16A inh: inhibitors of mouse TMEM16A calcium-activated chloride channel; Q8BHY3; HEK293 TMEM16A/YFP iodide influx fluorescence, ionomycin; normalized B-score (activity score, 25-100; higher = stronger inhibition) at 10 µM; hit rate 1.2% among 310,000;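 active = ratio plate-corrected score three or more library SD toward inhibition, starting fluorescence score within five deviations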;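 note: score derived from kinetic fluorescence span divided by baseline fluorescence per well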
m5-HT2A agonist: agonists of mouse serotonin 5-HT2A receptor (HTR2A); CHO-K1 mHTR2A beta-arrestin complementation, luminescence; percent of 30 µM serotonin response; activation, % at 7.6 µM; hit rate 0.66% among 360,000;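 active = activation above a run cutoff, the mean activation of all tested compounds plus 3 SD, cut at about 14% in these data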;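 note: 0% = plate median of compound wells and 100% = 30 µM serotonin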
* = called active by the depositor; i = inactive; . = no result shown.

SMILES | TLR4 MyD88 comp | TMEM16A act | TLR9-MyD88 block | NOD2-RIPK2 inh | TMEM16A inh | m5-HT2A agonist
O=C(O)c1ccc2c(c1)nnn2C1CCCCC1 | 12.3 | i | 1.1 | 6.6 | i | 7.3
Cc1ccc(NC(=S)Nc2ccc(Cl)c(Cl)c2)c(OC(F)F)c1 | -0.1 | i | -2.5 | -2.3 | 100* | -4.3
O=S1OC(c2ccccc2)c2cc(Cl)ccc21 (configuration not stated) | . | i | 4.6 | -5.0 | i | 3.8
Cc1cccc(C)c1-n1cccc1/C=C1/C(=N)N2C(=NC1=O)SN=C2S(C)(=O)=O | -3.3 | i | -0.8 | -12.5 | 25* | -2.4
O=C(Nc1cccc(Cl)c1)N1CCN2C(=O)c3ccccc3C12c1ccccc1 (configuration not stated) | 8.8 | i | 10.6 | 4.1 | 25* | -2.8
CCc1ccc(N2CC(O)(c3cccs3)[N+]3=C2SCCC3)cc1 (configuration not stated) | 16.5 | i | 4.0 | -0.4 | i | -5.6
COc1cc(C(=O)NC(=S)NNC(=O)[C@H]2C[C@@H]2c2ccccc2)cc(OC)c1OC | . | i | -2.8 | -1.2 | 25* | 3.7
Cc1ccccc1-n1nnnc1SC(C)C(=O)Nc1ccc(N2CCN(C)CC2)cc1 (configuration not stated) | . | i | -7.3 | -11.6 | i | -0.1
N#Cc1cccc(NC(=O)COc2ccc(-n3ccnc3)cc2)c1 | -3.8 | i | -12.4 | -0.2 | 25* | 1.0
CN(c1cccc(NC(=O)c2ccc(N(C)S(=O)(=O)c3ccccc3)cc2)c1)S(C)(=O)=O | -6.5 | i | 3.1 | 3.2 | 100* | 0.2
Cc1ccc(CSc2nnc(-c3ccc4c(c3)OCO4)o2)cc1 | 7.9 | i | -0.8 | -6.3 | i | 1.1
Cc1ccccc1CN1CCN(CC2CC3C=CC2C3)CC1 (configuration not stated) | 1.3 | i | -5.7 | 5.8 | i | -7.2
CCn1c(SCc2nc3scc(-c4ccccc4)c3c(=O)[nH]2)nnc1-c1cccs1 | 10.8 | i | -6.1 | 1.5 | 100* | 1.1
COc1cccc(C(=O)COC(=O)c2ccc(NC(=O)c3ccccc3)cc2)c1 | -0.7 | i | 1.7 | -2.5 | i | -1.1
CCOC(=O)c1sc(NC(=O)CSc2n[nH]c(-c3ccccc3)n2)c(C#N)c1C | -0.5 | i | 10.8 | -0.5 | 100* | 4.1
Cc1ccc(NC(=S)NC(C)CCc2ccccc2)cc1C (configuration not stated) | -7.6 | i | 2.4 | 3.2 | i | -6.4
Cc1ccc(Cl)cc1NC(=O)c1ccc(CSc2nnnn2C)cc1 | 7.5 | i | -1.8 | -12.1 | i | -1.4
CNC(=O)Nc1ccc2snnc2c1 | 5.8 | i | 2.9 | 0.9 | i | -6.8
Clc1ccc(N=c2ssnc2Cl)cc1 | -13.1 | i | 5.7 | 5.0 | 100* | 1.3
COC(=O)c1sc(NC(=S)NNC(=O)c2c(Br)c(C)nn2C)c(C(=O)OC)c1C | . | i | -1.2 | 0.4 | 100* | -7.1
O=C(c1ccccc1)c1ccc(C(=O)N2CCOCC2)cc1 | -7.9 | i | 0.0 | 0.8 | i | -2.4
Cc1ccc(NC(=O)Nc2ccc(Cl)cn2)cc1 | -0.7 | -5.91* | -1.3 | -3.5 | . | -0.7
CN(Cc1ccccc1)C(=O)CC(=O)N(C)Cc1ccccc1 | . | i | 0.1 | 2.7 | i | 2.1
Cc1ccc(NC(=O)CN(C)C(=O)C2CSC3(C)CCC(=O)N23)cc1 (configuration not stated) | . | . | -2.6 | -3.6 | . | 1.6
CC(=O)c1c(COC(=O)c2cccnc2)nc2ccccc2[n+]1[O-] | -3.8 | -8.84* | -7.0 | -12.1 | i | 2.0
SMILES | TLR4 MyD88 comp | TMEM16A act | TLR9-MyD88 block | NOD2-RIPK2 inh | TMEM16A inh | m5-HT2A agonist
O=[N+]([O-])c1cc(S(=O)(=O)Nc2cccc(C(F)(F)F)c2)ccc1-n1nnc2ccccc21 | -15.1 | i | -3.1 | 14.0 | 100* | 4.4
CCN1C(=O)/C(=C2\SC(=S)N(NC(=O)c3ccccc3O)C2=O)c2ccccc21 | . | i | 7.5 | -5.7 | 100* | -1.4
O=C(Nc1ccc([N+](=O)[O-])cc1Cl)c1cc(Cl)ccc1O | . | i | -4.9 | -7.8 | 100* | 0.2
CCN1/C(=C2\C(=O)N(C)C(=S)N2C)C=Cc2cc(C)ccc21 | 4.2 | i | -3.8 | -1.9 | i | 3.8
Cc1ccc(NC(=S)N(Cc2ccc(Cl)cc2)Cc2ccc(C(=O)O)cc2)cc1Cl | -8.1 | i | 3.0 | -11.0 | 25* | 3.6
Cc1ccc(C(=O)Nc2ccc(CN3CCS(=O)(=O)CC3)cc2)cc1C | . | i | -0.9 | -3.7 | i | 9.3
O=S(=O)(c1ccc(NC(=S)Nc2ccccc2)cc1)N1CCOCC1 | -8.4 | i | -19.2 | -8.1 | i | -1.1
CSc1ccccc1NC(=O)CN(C)Cc1cccc(Cl)c1 | 4.6 | -39.3* | 10.4 | 1.2 | i | -6.6
Cc1cc(C)c(O)c(-c2cc(C(=O)Nc3ccc(S(=O)(=O)N4CCOCC4)cc3)[nH]n2)c1 | 14.3 | i | 11.9 | 7.0 | 25* | -5.1
COc1cc2nc(SCc3c(C)noc3C)n(CCC3=CCCCC3)c(=O)c2cc1OC | 1.0 | i | 16.4 | -4.6 | i | 3.7
Cc1nc(SCC(=O)NC2CCCC2)c2c(C)c(C)sc2n1 | . | i | -5.2 | -5.7 | i | -2.4
O=C(Nc1cccc(Cl)c1)c1cc(N=Nc2ccc([N+](=O)[O-])cc2Cl)ccc1O | . | -5.68* | 11.5 | -1.6 | 100* | 0.1
Cc1noc(C)c1NC(=O)N(C)C[C@H]1Oc2ccc(NS(=O)(=O)c3ccccc3)cc2C(=O)N([C@H](C)CO)C[C@@H]1C | . | i | -3.9 | 2.2 | . | -0.1
CC(C)(C)n1ncc2c(=O)n(CC(=O)NC3CCCCC3)cnc21 | -3.0 | i | -10.7 | -3.9 | i | 6.1
CCCN(CCC)CCCNC(=O)CC(C(=O)N1CCc2ccccc21)n1ccnc1 (configuration not stated) | 14.4 | i | -2.8 | 0.2 | 25* | 3.2
CCOC(=O)C1(CCc2ccccc2)CCN(Cc2ccc(OC)cc2)CC1 | -11.1 | i | -0.1 | -6.3 | 25* | -2.5
Cc1ccc(C)c(N2CCN(C(=O)C3CCCN(c4ncnc5c4nc4n5CCCCC4)C3)CC2)c1 (configuration not stated) | . | i | 1.3 | 5.8 | i | -1.2
O=C(O)C1C2C=CC(O2)C1C(=O)NCc1ccc(Cl)cc1 (configuration not stated) | 1.3 | i | 6.0 | -6.0 | i | -0.4
CCOC(=O)N1CCC(Nc2ncnc3c2cnn3-c2ccc(C)cc2C)CC1 | -3.9 | i | 1.6 | -0.6 | i | 14.5*
